Compounds with a hit are over-represented: about 2.2% of the library has one in this group of screens.
TRPM1 prom inh = inhibitors of MITF-dependent TRPM1 promoter reporter, primary screen, cell-based, SK-MEL-5, single point, luciferase; inhibition, % at 12.5 µM; 0.83% of 330,000 active; SK-MEL-5 TRPM1 promoter luciferase, 24 h;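 active = mean inhibition across replicates of 60% or more, whatever share of single replicates reaches that level; inconclusive = some that reach 60%, reason not given; inactive = mean inhibition across replicates below 60%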
Shn3 inh set2 = reduction of Shn3 3'UTR firefly luciferase signal, primary screen, Schnurri-3 inhibitor project, cell-based, Clone20 osteoblasts, set 2 | Clone20 osteoblast Shn3 3'UTR firefly luciferase, 24 h | inhibition, % at 12.5 µM | 0.52% of 360,000 active;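 active = mean inhibition of at least 75% with every replicate also reaching 75%; inconclusive = mean inhibition at least 75% but some replicate below; inactive = mean inhibition below 75%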;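 also: 0% = median of neutral control wells and 100% = pilot-screen positive control compound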
EWS-Fli block = EWS/Fli-driven NR0B1 reporter inhibitors, primary screen, A673 cells, NR0B1 luciferase, luminescence, MLPCN library. viability-normalised. inhibition, % at 12.6 µM. AID 651661, 2012. 0.67% of 350,000 active;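 active = mean inhibition of at least 50% after viability correction, with every replicate also passing that limit; inconclusive = mean reaches 50% but only one of two replicates passes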;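 also: firefly luciferase signal divided by Alamar Blue viability fluorescence both relative to DMSO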
PAX8 reporter = inhibitors of PAX8-driven TPO luciferase reporter, primary screen, RMG-I cells, single concentration. SteadyGlo, 24 h. inhibition, % at 12.6 µM. 1.2% of 360,000 active;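 active = mean replicate inhibition at least 60% with every replicate also reaching 60%; inconclusive = only one of the two criteria is met; inactive = mean below 60% and not all replicates reaching 60%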;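 also: luciferase light reporting Pax8 driven TPO promoter activity; plate controls were median of neutral control wells for no effect and mitoxantrone controls for full effect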
LMP1 NFkB inh = EBV LMP1-driven NF-kappaB luciferase reporter inhibitors, primary screen, cell-based, luminescence, single point; 0.69% of 350,000 active; LMP1-induced NF-kappaB luciferase reporter cells; inhibition, % at 12.5 µM; in the data active = inhibition above about 41%; inconclusive = no clear call, values can overlap the other calls;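 also: 0% = neutral control wells and 100% = reference inhibitor control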
LGR2 antag = inhibitors of bursicon-induced LGR2 CRE-luciferase signal, primary screen, cell-based, HEK293, CRE-luciferase reporter, bursicon stimulation | Drosophila bursicon receptor LGR2 (rickets) | bursicon-stimulated, 4 h | inhibition, % at 9.99 µM | 0.35% of 380,000 active | AID 720647, 2013;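 active = drop in luminescence signal, shown as inhibition above about 50% in the replicate tests, limit read from the data, passing the limit was not always enough; inconclusive = probably only some replicates passing the limit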;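 also: agonist challenge used bursicon conditioned medium at about half maximal strength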
* hit, by the source's call; u = inconclusive; x = no result shown.

SMILES | TRPM1 prom inh | Shn3 inh set2 | EWS-Fli block | PAX8 reporter | LMP1 NFkB inh | LGR2 antag
O=C(C[C@@H]1CC[C@H]2[C@@H](COC[C@@H](O)CN2Cc2cccc(C(F)(F)F)c2)O1)NCc1ccc(F)cc1 | x | x | 28 | 98* | x | 16
COC(=O)c1ccsc1NC(=O)CS(=O)(=O)c1ccccc1 | -12 | -6 | 6 | -11 | 2 | 0
CC(=O)Nc1ccc(NC2=C/C(=N/S(=O)(=O)c3cccs3)c3ccccc3C2=O)cc1 | 102* | 96* | 18 | 83* | 2 | 98*
C[C@@H]1CCCCO[C@H](CN(C)C(=O)C2CCCCC2)[C@H](C)CN([C@@H](C)CO)C(=O)c2cc(NS(=O)(=O)c3ccc(Cl)cc3)ccc2O1 | x | x | 12 | 76* | x | 23
CCCNC(=O)C[C@H]1CC[C@@H]2[C@H](COc3ccc(NC(=O)C4CCCC4)cc3C(=O)N2C)O1 | x | x | 0 | 0 | x | -8
CC(=O)N1[C@H](CO)[C@H](c2ccccc2)C12CN(C(=O)Cc1ccccc1)C2 | x | x | -1 | -5 | x | -4
O=C(c1ccc(F)cc1)N1CC[C@@H]2[C@@H](CO)Nc3ccc(-c4ccccc4F)cc3[C@@H]21 | x | x | -11 | 14 | x | 16
Nc1nc(CCl)nc(N(c2ccccc2)c2ccccc2)n1 | x | 16 | 33 | 99* | x | 0
Cc1ccsc1/C=C1\SC(N)=NC1=O | -4 | -25 | x | x | 50* | x
C(/C=C/c1ccccc1)=N/N1CCN(c2ccccc2)CC1 | -92 | -66 | x | x | -11 | x
Cc1cccc(CS(=O)(=O)c2nnc([C@H](Cc3ccccc3)NC(=O)OC(C)(C)C)o2)c1 | 75* | 97* | x | x | -28 | x
O=C(/C=C/c1ccc(Cl)cc1)c1ccc([N+](=O)[O-])o1 | 98* | 97* | 25 | 15 | 2 | 2
O=C(N/N=C/c1ccccc1)c1n[nH]c2c1CCCC2 | -8 | -22 | -13 | -15 | 24 | 31
CCCCCCCCCCn1ccc(=N)cc1 | 77* | 75 | 58* | 83* | 29 | 36
O=C(Cc1cccnc1)N1CC(=O)N2[C@H](C1)[C@@H](c1ccc(C#CC3CCCC3)cc1)[C@@H]2CO | x | x | -9 | x | x | -20
CCC(=O)Nc1ccc2c(c1)C(=O)N(C)[C@H]1CC[C@@H](CC(=O)N3CCc4ccccc4C3)O[C@H]1CO2 | x | x | -8 | 1 | x | -5
C[C@@H]1CCCCO[C@@H](CN(C)Cc2ccc(C(F)(F)F)cc2)[C@@H](C)CN([C@H](C)CO)C(=O)c2cc(NS(=O)(=O)c3ccc(Cl)cc3)ccc2O1 | x | x | -11 | -16 | x | 12
CN(C)CCC(=O)N1C/C(=C/c2ccccc2)C(=O)/C(=C\c2ccccc2)C1 | 101* | 41 | 80* | x | 87* | 102*
C[C@@H]1CN([C@@H](C)CO)C(=O)c2cc(Br)cnc2O[C@@H]1CN(C)CC1CCCC1 | x | x | -8 | x | x | 24
O=C(Oc1ccccc1C(=O)Nc1ccccc1)c1ccccc1Br | -4 | -45 | 53* | -19 | 10 | x
Cc1ccc(S(=O)(=O)Nc2cc(Cl)c(O)c3ncccc23)cc1 | 21 | 72 | -12 | 84* | 19 | 34
O=C1/C(=C/c2ccccc2)CCc2ccc(Cl)nc21 | 36 | -25 | -5 | 1 | 6 | 70*
C[C@H]1CCCCO[C@H](CN(C)C(=O)Nc2ccc(F)cc2)[C@@H](C)CN([C@@H](C)CO)C(=O)c2cc(NC(=O)Nc3ccc(F)cc3)ccc2O1 | x | x | 1 | -10 | x | 10
COc1cc2c(c(OC)c1OC)C(c1ccc3c(c1)OCO3)CC(=O)O2 (stereo unspecified) | 4 | -3 | 7 | -10 | -3 | -1
CCCNC(=O)Nc1ccc2c(c1)OC[C@H](C)N(C(=O)c1ccccc1F)C[C@@H](C)[C@@H](OC)CN(C)C2=O | x | x | -3 | 6 | x | -1
SMILES | TRPM1 prom inh | Shn3 inh set2 | EWS-Fli block | PAX8 reporter | LMP1 NFkB inh | LGR2 antag
CS(=O)(=O)N1CC(=O)N2[C@H](CO)[C@H](c3ccc(C#CCC4CCCC4)cc3)[C@H]2C1 | x | x | -8 | 76* | x | -19
CC(C)NC(=O)Nc1ccc2c(c1)C(=O)N([C@@H](C)CO)C[C@@H](C)[C@@H](CN(C)C(=O)CCC(F)(F)F)OCCCC[C@@H](C)O2 | x | x | x | 10 | x | 7
CCOc1ccccc1N1CCN(C(=O)c2cc3ccccc3cc2OC)CC1 | 44 | 8 | 59* | 42 | -1 | 6
CC1(C)Cc2c(ccc3ccccc23)/C(=C/C(=O)N2CCCCC2)N1 | 14 | 3 | x | x | 58* | -12
CCOC(=O)c1sc(NC(=O)c2ccccc2OC)nc1C | -21 | -31 | 86* | -75 | -12 | 12
O=C(C1CCCC1)N1CC[C@H]2[C@H](CO)Nc3ccc(C4=CCCCC4)cc3[C@H]21 | x | x | x | x | x | 13
O=S(=O)(c1ccc(Cl)c(Cl)c1)c1snnc1-c1ccccc1 | 88* | u | x | x | 21 | x
FC(F)(F)c1nc(-c2ccncc2)ncc1-c1nnnn1-c1ccccc1 | 7 | 1 | x | x | -3 | x
CC(C)c1ccc(/C=C/C(=O)Nc2nncs2)cc1 | 5 | 19 | 18 | -106 | -23 | 64*
CO[C@H]1CN(C)C(=O)c2cc(NC(C)=O)ccc2OC[C@H](C)N(C(=O)c2cnccn2)C[C@@H]1C | x | x | -1 | -4 | x | 5
C[C@@H]1CCCCO[C@H](CN(C)CC2CCCCC2)[C@H](C)CN([C@H](C)CO)C(=O)c2cc(NC(=O)Nc3ccc(C(F)(F)F)cc3)ccc2O1 | x | x | 75* | 9 | x | x
Cn1cnc(S(=O)(=O)N2CC[C@@H]3[C@H]2c2cc(C#CC4CCCC4)ccc2N[C@@H]3CO)c1 | x | x | -1 | x | x | 3
O=[N+]([O-])c1ccc(S(=O)(=O)c2ccccc2)nc1 | 94* | 93* | 58* | 109* | 53* | 52*
S=C(c1ccc2c(c1)OCO2)N1CCN(c2cccc(Cl)c2)CC1 | 15 | 2 | 60* | 42 | 7 | 13
O=C1NC(=S)S/C1=C/c1ccc(N2CCOCC2)o1 | -4 | -10 | x | x | 7 | x

Compound activity deposited in PubChem by Broad Institute.
